Some test systems named below: T-47D breast; BT-549 breast; MDA-MB-435 melanoma; MCF7 breast; HCT-116 colon; HCC-2998 colon; KM12 colon; SW-620 colon.
Common to all, as to test: NCI-60 one-dose screen, 48 h (100 = growth as untreated, 0 = no growth, -100 = all killed)
Holding throughout (settings): 10 µM

The structures appear in SMILES notation. Compounds without any hit were thinned out: in the full panel of roughly 83,000, 20% have a hit.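 A percent growth of 40 corresponds to 60% growth inhibition; 0 means no net growth; -100 means all cells died. Active threshold: below 10.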 A number with no mark means an inactive call. Calls of active or inactive are those of the source.

With `COc1ccc(NC(=O)CCn2cnc3c(cc(-c4ccccc4)n3-c3ccccc3)c2=O)cc1`, the growth in the assay on T-47D breast was 90.8%; with BT-549 breast, 92.2%; in the assay on MDA-MB-435 melanoma, 96%; in the assay with MCF7 breast, 83.3%; with HCT-116 colon, 91.4%; with HCC-2998 colon, 96.3%. Moreover, the growth in the assay with KM12 colon was 110%.

`CCc1ccc(Nc2cc(C)nc3nc(C)nn23)cc1`: the growth in the assay on T-47D breast was -68.3% (active); in the assay with BT-549 breast it was 40.7%; in the assay on SW-620 colon, -68.9% (active); in the assay with MCF7 breast it was -92% (active); in the assay on HCT-116 colon it was -90.7% (active); with HCC-2998 colon, -69.8% (active). Further, in the assay on KM12 colon, the growth is 3.49% (active).

Take `O=[N+]([O-])c1ccc2c(c1)Cc1cc(I)ccc1-2`: the growth was 105% in the assay with T-47D breast; 94.2% in the assay with BT-549 breast; 98.1% with MDA-MB-435 melanoma; 85% with MCF7 breast; 103% with HCC-2998 colon; 105% in the assay on KM12 colon.

Consider `COc1ccc(-c2cn[nH]c2-c2cc(OC)c(OC)c(OC)c2)cc1`, for which the growth in the assay with T-47D breast is 45.6%; in the assay with BT-549 breast, -13.8% (active); with MDA-MB-435 melanoma it was -19% (active); in the assay with SW-620 colon, 20.5%; in the assay with MCF7 breast, 5.37% (active); in the assay with HCC-2998 colon it was 6.62% (active). In the assay on KM12 colon, the growth is 4.39% (active).

`C=CCOc1ccc2c(c1)CC=C1[C@@H]2CC[C@]2(C)C(=O)/C(=N/O)C[C@@H]12`: the growth in the assay on T-47D breast is 87.8%; in the assay with BT-549 breast, 89.1%; with MDA-MB-435 melanoma, 72.6%; with SW-620 colon it was 79.6%; in the assay on HCT-116 colon, 66.8%; in the assay with HCC-2998 colon, 74.8%.

`CC(C)CCN(CCCNc1c2c(nc3cc(Cl)ccc13)CCCC2)CCC(C)C`: the growth in the assay with T-47D breast is 61.7%; in the assay with BT-549 breast, 87%; in the assay with SW-620 colon, 55.1%; in the assay with MCF7 breast, 40%; in the assay on HCT-116 colon, 31.8%; in the assay on HCC-2998 colon it was 90.1%. For the same molecule, the growth in the assay with KM12 colon was 73.1%.

On to `O=C(Nc1cccc(-c2nc3ccccc3[nH]2)c1)c1cccc(NC(=O)c2ccco2)c1`, for which the growth with T-47D breast was 65.9%; in the assay on BT-549 breast it was 96.3%; with SW-620 colon, 96.6%; in the assay on MCF7 breast it was 61.8%; in the assay with HCT-116 colon, 58.4%; in the assay with HCC-2998 colon, 96.6%. The growth with KM12 colon is 88.1%.

As for `COc1ccc(CSc2nc3cc(OC)c(OC)cc3c(=O)n2-c2ccc(OC)cc2OC)cc1`, the growth with T-47D breast is 75.6%; in the assay on BT-549 breast, 93.9%; in the assay with SW-620 colon, 90.3%; in the assay on MCF7 breast, 83.1%; in the assay with HCT-116 colon, 62.9%; in the assay on HCC-2998 colon, 101%. Further, the growth in the assay on KM12 colon is 78.1%.

As for `CCN1CCOC1C(C)C` (stereo unspecified), the growth with T-47D breast is 101%; with BT-549 breast, 108%; with MDA-MB-435 melanoma, 105%; in the assay on MCF7 breast, 101%; in the assay on HCC-2998 colon it was 101%; in the assay with KM12 colon, 109%.

For `COCCOC(=O)NC(=O)Nc1ccc(/C(=N/O)c2ccc(Cl)cc2)cc1`, the growth was 62.5% with T-47D breast; 50.9% with BT-549 breast; 29% in the assay on SW-620 colon; 14.3% with MCF7 breast; 4.17% (active) in the assay on HCT-116 colon; -1.35% (active) in the assay on HCC-2998 colon. In the assay with KM12 colon, the growth was 11.7%.

For `Cc1ccccc1C1=N[C@@H](Cc2ccccc2)C(=O)c2c(nc3ccccn23)N1`, the growth was 104% with T-47D breast; 96.9% in the assay with BT-549 breast; 98.8% in the assay on MDA-MB-435 melanoma; 103% with SW-620 colon; 84.9% with MCF7 breast; 99.9% in the assay on HCC-2998 colon. The growth with KM12 colon is 108%.

As to `COc1cc(N=C2C(=O)N(Cc3ccccc3)c3ccccc32)cc(OC)c1OC`, the growth in the assay with T-47D breast was 83.9%; in the assay with BT-549 breast, 106%; with MDA-MB-435 melanoma, 98.5%; in the assay with SW-620 colon it was 103%; in the assay on MCF7 breast, 93.8%; in the assay on KM12 colon, 96.1%.

Consider `CC(=O)c1c(O)cc2c3c1OC(C)(C)C1CCC(C)(CC31)O2` (stereo unspecified), for which the growth in the assay on T-47D breast is 66.4%; in the assay on BT-549 breast, 90.8%; with MDA-MB-435 melanoma, 104%; in the assay with SW-620 colon, 107%; with MCF7 breast, 119%; in the assay with HCC-2998 colon, 115%. In addition, the growth with KM12 colon was 94.8%.

For the molecule `CCOCC[P+](c1ccccc1)(c1ccccc1)c1ccccc1`, the growth was 18% in the assay on T-47D breast; 36.9% with BT-549 breast; 60% in the assay on SW-620 colon; 31.1% with MCF7 breast; 38.1% with HCT-116 colon; 31.7% in the assay with HCC-2998 colon. In addition, the growth in the assay on KM12 colon is 25.8%.

Regarding `CCOC(=O)c1ccc(NC(=O)Nc2nncs2)cc1`, the growth with T-47D breast is 49.3%; in the assay on BT-549 breast, 13.7%; in the assay with SW-620 colon it was 18%; in the assay with MCF7 breast, 21.7%; with HCT-116 colon, 12.6%; with HCC-2998 colon it was 18.8%. Besides, the growth in the assay on KM12 colon was 12.4%.

In the case of `COc1ccccc1CNCCCN1C(=O)c2ccc3c4c(ccc(c24)C1=O)C(=O)N(CCCNCCNCCCN)C3=O`, the growth in the assay on T-47D breast was 17.9%; in the assay on BT-549 breast it was 69.4%; in the assay on SW-620 colon, 8.12% (active); in the assay on MCF7 breast, -39.1% (active); with HCT-116 colon, 1.05% (active); with HCC-2998 colon it was 14.7%. For the same molecule, in the assay with KM12 colon, the growth was 15.4%.

For the molecule `O=C(Nc1ccc(Oc2ccc(Nc3nc4ccccc4s3)cc2)cc1)Nc1ccc(Cl)c(Cl)c1`, the growth is 13.9% in the assay on T-47D breast; 59.5% in the assay with BT-549 breast; 33.6% with SW-620 colon; 29.3% with MCF7 breast; 16.8% in the assay on HCT-116 colon; 29.4% in the assay with HCC-2998 colon.

As for `COc1ccc(/C=C2\CCC3C(CCCC34OCCO4)C2=O)cc1` (stereo unspecified), the growth in the assay on T-47D breast was 75.4%; with BT-549 breast, 88.4%; with MDA-MB-435 melanoma, 29.9%; with SW-620 colon, 75.6%; in the assay on MCF7 breast, 70.6%; in the assay on HCC-2998 colon it was 92.4%. The growth with KM12 colon was 67.7%.
